Assay results published in PubChem BioAssay.
The source made the active and inactive calls. Unless noted, the rule behind the calls is not given here.

How the values were obtained:
[1] = system: Wnt5a (protein binding on small-molecule microarray); test: small molecules binding Wnt5a protein – biophysical, small-molecule microarray, 635/667 nm fluorescence, primary screen (AID 1142); conditions: 635 nm fluorescence, higher = more signal;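 note: fluorescence read at 667 nm with signal to noise per printed feature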
[2] = ATP-based viability of Huh7 replicon cells – cell-based, CellTiter-Glo luminescence, basal, 48 h, cytotoxicity control for HCV replication inhibitor project, primary screen (AID 1143); conditions: higher = more signal, called active from +8 up or from −8 down;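 note: Huh7 hepatoma cells carrying a hepatitis C replication reporter with no stimulus; test concentration not given here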
[3] = Pseudomonas biofilm growth suppression – PAO1 strain, BacTiter-Glo luminescence, LB-PBS, primary screen (AID 1144); conditions: P. aeruginosa PAO1 biofilm, 12 h, higher = more signal
[4] = basal CRE-LacZ reporter activity in PC12 – cell-based, unstimulated, primary screen (AID 1145); conditions: no forskolin, luminescence, 4.5 h, higher = more signal, called active from +8 up or from −8 down
[5] = forskolin-driven CRE-LacZ activity in PC12 – cell-based, CRE-LacZ reporter, forskolin-stimulated, primary screen (AID 1146); conditions: luminescence, 4.5 h, higher = more signal, called active from +8 up or from −8 down;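 note: PC12 cells with 6xCRE LacZ reporter stimulated by forskolin 10 µM; beta-galactosidase reporter signal reflecting CREB driven transcription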
[6] = molecular target: Streptavidin (Streptomyces avidinii) (UniProt P22629); test: compounds binding control protein streptavidin – biophysical, small-molecule microarray, 635/667 nm fluorescence, artefact control for SMM compound annotation, primary screen (AID 1147); conditions: higher = more signal;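 note: signal reflects streptavidin binding to arrayed compounds as a control protein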
Sequence of Streptavidin (Streptomyces avidinii) (P22629 whole entry, looked up): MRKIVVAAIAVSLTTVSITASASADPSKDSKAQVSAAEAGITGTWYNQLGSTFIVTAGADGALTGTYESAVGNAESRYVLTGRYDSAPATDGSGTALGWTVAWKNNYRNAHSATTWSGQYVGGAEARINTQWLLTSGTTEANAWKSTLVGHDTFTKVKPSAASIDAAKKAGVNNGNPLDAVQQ

[7] = probe aInhba binding on compound microarray – biochemical, small-molecule microarray, 635/667 nm fluorescence, primary screen (AID 1148); conditions: higher = more signal;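 note: score merges 667nm spot fluorescence with signal-to-noise for antibody binding to printed compounds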
[8] = molecular target: Torsin-1A (Homo sapiens) (UniProt O14656); test: TOR1A wild-type binding on microarray – cell lysate, small-molecule microarray, lysate, 635/667 nm, primary screen (AID 1149); conditions: COS7 hTOR1A-WT lysate, 635 nm fluorescence, higher = more signal
Sequence of Torsin-1A (Homo sapiens) (O14656 whole entry, looked up): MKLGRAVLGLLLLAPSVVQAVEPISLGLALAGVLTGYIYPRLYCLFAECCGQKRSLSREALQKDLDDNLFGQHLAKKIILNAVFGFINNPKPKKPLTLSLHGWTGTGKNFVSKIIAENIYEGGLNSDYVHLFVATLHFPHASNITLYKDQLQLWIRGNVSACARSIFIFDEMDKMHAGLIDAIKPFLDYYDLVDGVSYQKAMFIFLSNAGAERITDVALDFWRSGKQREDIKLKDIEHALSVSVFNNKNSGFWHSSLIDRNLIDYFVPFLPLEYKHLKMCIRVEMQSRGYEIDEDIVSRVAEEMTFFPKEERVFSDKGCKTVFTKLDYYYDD

[9] = molecular target: Torsin-1A (Homo sapiens) (UniProt O14656); test: torsin A mutant lysate binding on microarrays – cell lysate, small-molecule microarray, COS7 lysate, 635/667 nm fluorescence, primary screen (AID 1150); conditions: COS7 hTOR1A mutant lysate, 635 nm fluorescence, higher = more signal;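 note: score pools 667 nm emission and signal to noise measuring lysate protein binding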
[10] = system: Sonic hedgehog protein (Shh); test: Sonic hedgehog microarray binding compounds – biochemical, small-molecule microarray, 635/667 nm fluorescence, primary screen (AID 1151); conditions: 635 nm fluorescence, higher = more signal;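 note: Shh protein binding to compounds spotted on small-molecule microarray slides; score combines spot fluorescence intensity with signal-to-noise across triplicate slides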

SMILES | composite z-score [1] | z-score [2] | z-score [3] | z-score [4] | z-score [5] | composite z-score [6] | composite z-score [7] | composite z-score [8] | composite z-score [9] | composite z-score [10]
CN1C(=O)C2C=CC(C(O)c3ccco3)N(Nc3ccccc3)C2C1=O (stereo not given) | 0.148 | 1.11 (inactive) | -0.197 (inactive) | -0.133 (inactive) | 0.0834 (inactive) | 0.437 | -0.0131 | 0.336 | -0.59 | 0.59
NC(=O)NCC#Cc1ccc2c(c1)[C@]1(C(=O)N2)[C@H](C(=O)Nc2nc3ccccc3s2)[C@H]2C(=O)O[C@H](c3ccccc3)[C@H](c3ccccc3)N2[C@@H]1c1ccccc1OCCO | 0.436 | -4.58 (inactive) | -1.22 (inactive) | 0.0776 (inactive) | -0.327 (inactive) | 2.4 | 0.105 | -0.3 | 0.0607 | 2.04
CC1CC/C=C\[C@H]2OC34C=CCN(C(C)(C)C)C(=O)[C@H]3N(CCO)C(=O)[C@@H]4C2C(=O)O1 (stereo not given in full) | -0.276 | -0.973 (inactive) | -0.0996 (inactive) | -0.753 (inactive) | -0.237 (inactive) | -1.59 | -0.171 | -2.34 | -2.49 | -0.0338
CC(=O)NCCCC[C@@H]1NC(=O)[C@H]2C[C@@H](C(=O)NCCCCCCNC(=O)CS)[C@@H](c3ccc(O)cc3)N2C1=O | 0.151 | -0.133 (inactive) | -0.619 (inactive) | -0.528 (inactive) | 0.14 (inactive) | -1.22 | 0.0074 | 0.365 | 2.14 | 1.22
COc1cc(C(O)C2C=CC3C(=O)NC(=O)C3N2Nc2ccccn2)cc(OC)c1OC (stereo not given) | 0.147 | 0.969 (inactive) | 0.0747 (inactive) | 0.0467 (inactive) | 0.329 (inactive) | 0.0266 | 0.0448 | 0.366 | 0.291 | 0.371
C=C(CCCC)/C(=C/C[C@@H](OC(=O)c1ccncc1)c1ccc(OCCO)cc1)c1cc(C(=O)OC)ccc1OC | -0.109 | -1.43 (inactive) | -0.0194 (inactive) | 2.32 (inactive) | 1.99 (inactive) | 0.378 | -0.128 | 0.0383 | 0.111 | 1.41
COCCOC(=O)N1C(=O)[C@@]2(c3cc(C#CCCO)ccc31)[C@H](C(=O)N1CCCCCCC1)[C@H]1C(=O)O[C@H](c3ccccc3)[C@H](c3ccccc3)N1[C@@H]2c1ccc(OCCO)cc1 | 0.87 | -1.2 (inactive) | -0.589 (inactive) | -0.581 (inactive) | -0.571 (inactive) | 1.43 | 1.38 | 1.8 | 1.44 | 1.53
Cc1ccc(N2C(=O)c3ccccc3[C@@H](C(=O)NC3CC3)[C@@H]2c2ccc(CO)cc2)nc1 | -0.645 | 0.256 (inactive) | -0.754 (inactive) | -0.062 (inactive) | 0.986 (inactive) | -1.76 | -0.282 | 1.23 | 0.969 | -0.958
